Hit rate of the full screen: of about 16,000 compounds, about 5,700 (36%) were called active. Another 24% or so got no clear call; they are omitted. The list shows a part of the results. Unmarked numbers belong to inactive results. The call rests on the fitted dose curve; in most records, active means well fitted curve in the direction sought with a large enough effect; inconclusive means small, poorly fitted or top-dose-only effect, or effect the other way; inactive means no such curve, though single readings can be large or run the other way.
On the % scale 0 is the no-effect control and ±100 the full control effect.

For the assay, the target named is Cytochrome P450 1A2 (Homo sapiens) (UniProt P05177). The assay can be described thus: Cytochrome panel assay with activity outcomes. As to conditions: recombinant CYP, pro-luciferin dealkylation, luminescence, p450-cyp1a2; series mostly up to 57.1 µM; activity, negative = inhibition: at the top concentration.
Chain of Cytochrome P450 1A2 (Homo sapiens) (P05177 whole entry, looked up): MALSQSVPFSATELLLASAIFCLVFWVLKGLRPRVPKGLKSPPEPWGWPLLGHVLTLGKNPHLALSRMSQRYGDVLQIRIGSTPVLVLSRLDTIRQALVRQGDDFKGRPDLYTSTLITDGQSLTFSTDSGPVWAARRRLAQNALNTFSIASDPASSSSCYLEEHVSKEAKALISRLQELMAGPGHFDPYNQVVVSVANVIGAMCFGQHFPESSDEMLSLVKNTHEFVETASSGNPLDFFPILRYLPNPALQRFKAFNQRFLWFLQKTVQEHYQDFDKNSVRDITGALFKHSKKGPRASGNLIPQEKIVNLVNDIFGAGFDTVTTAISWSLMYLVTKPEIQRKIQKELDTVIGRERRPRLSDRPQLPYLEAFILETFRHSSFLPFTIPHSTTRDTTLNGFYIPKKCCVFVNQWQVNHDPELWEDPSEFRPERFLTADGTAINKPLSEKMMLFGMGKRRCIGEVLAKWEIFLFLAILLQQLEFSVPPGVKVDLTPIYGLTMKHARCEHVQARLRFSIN
For the compound `Cc1cccc(NC(=O)c2cc(N3C(=O)CCC3=O)ccc2Cl)n1`, the “activity, negative = inhibition” value was -29.7%.

Broadly, the AC50 is the concentration at which the activity in the assay is half-maximal. In the case of `CCNc1ncc2nc(-c3cc(F)cc(F)c3)c(=O)n(Cc3cccs3)c2n1`, the AC50 is 5.01 µM (active).

In the case of `CN1CCN(c2nc(-c3ccccc3)cc(C(F)(F)F)n2)CC1`, the AC50 is 1.12 µM (active).

Consider `CCOc1ccc(-c2nn(-c3ccccc3)cc2/C=C(\C#N)S(=O)(=O)c2ccccc2)cc1C`, for which the concentration at half-maximal activity (AC50) is 1 µM (active).

For the compound `Nc1nc2c(c(=O)[nH]1)N[C@H](CCNc1ccc(C(=O)O)cc1)CN2`, the activity, negative = inhibition was -4.28% [at 11.4 µM].

In the case of `COc1cc(N)c(Cl)cc1C(=O)OCCCN1CCCCC1`, the “activity, negative = inhibition” value was -35.8%.

Consider `COC(=O)c1[nH]c(C)c(/C(O)=C2\C(=O)C(=O)N(CCN(C)C)C2c2cccs2)c1C` (stereo not given), for which the “activity, negative = inhibition” value is -24.7%.

Take `O=C(O)CCNc1ccccc1C(=O)O`: the activity, negative = inhibition was -11.9% [at 11.4 µM].

In the case of `CC(=O)NC1(c2cccc(F)c2)CCN(CC(=O)NC2CCCCC2)CC1`, the “activity, negative = inhibition” value was -13.1%.

`NCCOB(c1ccccc1)c1ccccc1`: the AC50 was 15.8 µM (active).

For the compound `C=CCn1c(NCc2ccccc2)nc2ccccc21`, the AC50 is 10 µM (active).

With `COC(=O)c1cccc(NC(=O)Nc2ccc(Cl)c(Cl)c2)c1`, the AC50 was 8.91 µM (active).

On to `N#CCCn1c(=O)c(-c2ccc(Cl)cc2)nc2cnc(Oc3cccc(Cl)c3)nc21`, for which the “activity, negative = inhibition” value was -14.7%.

For `CS(=O)(=O)c1cnc2c(-c3ccc(F)cc3)cnn2c1N`, the AC50 is 3.55 µM (active).

In the case of `CC(=O)c1cccc(NC(=O)CCC2CCCC2)c1`, the AC50 is 3.55 µM (active).

As for `N=C1SCC(=O)N1c1nc(-c2ccccc2)cs1`, the half-maximal activity concentration (AC50) was 1.41 µM (active).

As for `O=C(COc1ccc([N+](=O)[O-])cc1)Nc1ccc(C(=O)NCc2cccnc2)cc1`, the “activity, negative = inhibition” value is -14.6%.

As to `Cc1[nH]c(N)nc(=S)c1CCC(=O)O`, the activity, negative = inhibition was -11.2% [at 11.4 µM].

As to `O=C(CCN1CCN(CC(=O)Nc2ccccc2Cl)CC1)Nc1ccccc1F`, the “activity, negative = inhibition” value is -0.462%.

With `Cn1c(=O)c2c(-c3cccc(F)c3)c3c(nc2n(C)c1=O)-c1ccccc1C3O` (stereo not given), the “activity, negative = inhibition” value was -14.7%.

For the compound `N[C@@H](CSCc1ccc(I)cc1)C(=O)O`, the activity, negative = inhibition is -12% [at 2.29 µM].

Consider `CCN(CCO)Cc1csc2cccc(Br)c12`, for which the AC50 was 11.2 µM (active).

`COc1cccc(Nc2ncc3nc(C)c(=O)n(CCc4ccccc4)c3n2)c1`: the concentration at half-maximal activity (AC50) is 5.01 µM (active).

With `COC(=O)N1CCC2(CCCN(C(=O)Nc3ccccc3)C2)CC1`, the “activity, negative = inhibition” value was 3.75%.

Turning to `Nc1nc(SCc2ccc([N+](=O)[O-])cc2)c2ncn([C@@H]3O[C@@H](CO)[C@@H](O)[C@H]3O)c2n1`, the “activity, negative = inhibition” value is -8.58%.

In the case of `CC(C)=CCC/C(C)=C/CO/N=C1/C[C@@H](O)[C@@H](O)[C@@H]2[C@@H]3C(=O)N(Cc4ccccc4)C(=O)[C@H]3CC[C@H]12`, the activity, negative = inhibition is 3.92% [at 11.4 µM].

As for `C=CCNCCCCOc1c(Cl)cc(C)cc1Br`, the AC50 is 0.2 µM (active).

For `COC(=O)CC[C@@H](C)[C@H]1CC[C@H]2[C@H]3CC[C@H]4C[C@@H]5CC[C@@]4(C)C3(O5)[C@@H](Br)[C@@H](Br)[C@@]12C`, the activity, negative = inhibition is -8.93% [at 11.4 µM].

Regarding `CCOC(=O)C1=C(N)n2c(s/c(=C\c3ccco3)c2=O)=C(C(=O)OCC)C1c1ccco1` (stereo not given), the “activity, negative = inhibition” value is -56%.

Turning to `O=C(Cn1c(C(F)(F)F)nc2ccccc21)c1ccc(F)cc1`, the “activity, negative = inhibition” value was -27.8%.

With `CCOC(=O)CSc1nnc(NC(=O)c2cccc(S(=O)(=O)N3CCCCCC3)c2)s1`, the “activity, negative = inhibition” value is 5.01%.

Regarding `O=C(Oc1ccccc1)N1CCC2(CCCN(c3ncccn3)C2)CC1`, the half-maximal activity concentration (AC50) is 10 µM (active).

Consider `CCC(=O)N1CCc2cc(S(=O)(=O)NC(C(=O)NCc3ccc(F)cc3)C(C)C)ccc21` (stereo not given), for which the “activity, negative = inhibition” value is -20.8%.

For the compound `COC(=O)c1[nH]c2cc(OC)ccc2c1NC(=O)c1ccc2c(c1)OCO2`, the half-maximal activity concentration (AC50) was 2.51 µM (active).

`C=CCSc1ccsc1C(=O)O`: the “activity, negative = inhibition” value is 4%.

With `Nc1nc(-c2ccccc2)c(-c2ccccc2)s1`, the AC50 is 2.82 µM (active).

With `CCC/C=C(\CCC)C(NC(=O)c1cccs1)c1ccc(C(=O)OC)cc1` (stereo not given), the AC50 was 5.01 µM (active).

In the case of `CO[C@H]1COC(=O)C/C=C\[C@@H](C)COC(=O)[C@H]2CCCN2C(=O)C/C=C\[C@H]1C`, the activity, negative = inhibition is 4.01% [at 11.4 µM].

`CCn1c(-c2ccccc2Cl)nn(CC(=O)Nc2ccc(OC)cc2)c1=S`: the “activity, negative = inhibition” value was -22.8%.

On to `CCCOc1ccc(C(=O)NC(=S)Nc2nc3ccc(C)cc3s2)cc1`, for which the “activity, negative = inhibition” value was -9.82%.

Take `Cc1ccc(C(=O)NC(=S)Nc2ccc3c(c2)OCCO3)c(C)c1`: the half-maximal activity concentration (AC50) was 7.08 µM (active).

Turning to `CN1CCN(C(c2ccccc2)c2ccccc2)CC1`, the “activity, negative = inhibition” value was -3.57% [at 25.6 µM].

On to `c1cncc(-c2nc(N3CCNCC3)c3ccccc3n2)c1`, for which the AC50 is 2.51 µM (active).

With `CCOC(=O)[C@H](CCc1ccccc1)N[C@@H](C)C(=O)N1CCC[C@H]1C(=O)O`, the activity, negative = inhibition was -6.41% [at 25.6 µM].

With `CCc1cc2c(=O)n(-c3ccccc3)c(=S)[nH]c2s1`, the “activity, negative = inhibition” value is -27.5%.

`Cn1cccc1C(=O)N1CCC2(CC1)CN(C(=O)Nc1ccccc1)C2`: the “activity, negative = inhibition” value is -10.3%.

On to `C1=C(CN2CCOCC2)COc2c1cccc2OC[C@@H]1CNCCO1`, for which the concentration at half-maximal activity (AC50) was 12.6 µM (active).

With `COCOc1ccc(Br)cc1C(=O)[C@H]1O[C@H]1c1cccc(OC)c1`, the activity, negative = inhibition was -9.07% [at 11.4 µM].

Consider `O=c1c(-c2cccc(F)c2)nc2cncnc2n1C1CC1`, for which the AC50 is 1.58 µM (active).

As to `Cc1cc(C(=O)OCC(=O)NCCC(C)C)c2ccccc2n1`, the concentration at half-maximal activity (AC50) was 4.47 µM (active).

Consider `O=C(c1ccco1)N1CCC2(CCCN(c3ccccc3)C2)CC1`, for which the “activity, negative = inhibition” value is 6.83%.

In the case of `O=C(NC1CCCC1)c1cccnc1N1CCCCCC1`, the AC50 is 15.8 µM (active).

As for `Cc1cnc(CNc2ncncc2-c2ccoc2)cn1`, the concentration at half-maximal activity (AC50) is 12.6 µM (active).

In the case of `Cc1ccc2[nH]c(=O)c(NC(N)=S)nc2c1`, the AC50 is 4.47 µM (active).

As for `Cc1cccc(CSCCNC(=O)c2ccc(N(C)S(=O)(=O)c3ccccc3)cc2)c1`, the “activity, negative = inhibition” value was -9.88%.

The values are drawn from PubChem BioAssay AID1851 (National Center for Advancing Translational Sciences (NCATS), 2009).
